The record followed here is PubChem BioAssay (Tox21).

Each structure is given as a SMILES string. Inconclusive results are not listed. Entries that show only a call come without a potency. Active and inactive are the calls of the source. Calls come from the whole dose curve; as a rule, active = well fitted curve in the direction sought with a large enough effect in the repeat runs; inconclusive = weak or mixed curves; inactive = no such curve, though single readings can be large; an effect the other way counts as inactive or inconclusive.

The nature of one assay: A CellTox Green Cytotoxicity Assay to monitor cytotoxicity in HepG2 cells - 16 hour (AID 1224876). Note: nearly all actives have a fitted effect of over 45% in size. The settings on record: CellTox Green fluorescence; series mostly up to 76.8 µM. A digest of the protocol: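 Fluorescent DNA-binding dye, 600 HepG2 cells/well, 5 h preincubation then compound in DMSO; same plates read at 0–40 h, 37 C.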
As to `CC(C)[C@]12CC(=O)[C@H](C)[C@H]1C2`, the Potency result was “inactive”.

With `O=C1CCCCC1Cl` (stereo not drawn), the Potency result was “inactive”. On the same count and under the same terms, the entry for `[P]#[In]` is “inactive”.

`CC(C)(C)C(=O)C(Cl)Cl`: the Potency result was “inactive”.

A short description of the next assay: qHTS RealTime-Glo MT Cell Viability Assay in HepG2 cells - 32 hour (AID 1224877). Note: nearly all actives have a fitted effect of over 55% in size. The settings on record: RealTime-Glo luminescence; series mostly up to 76.8 µM. A digest of the protocol:
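HepG2 suspension premixed with RealTime-Glo reagents is plated at 600 cells per well and left 5 h at 37 C/5% CO2. Compounds in DMSO then go in, and bioluminescence reflecting viable cell number is recorded over 40 h.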
With `CCCOC(=O)Cc1ccc(OCC(=O)N(CC)CC)c(OC)c1`, the Potency result was “inactive”. For `O=C(Cl)C(Cl)Cl`, the Potency result was “inactive”. In the case of `CC[C@H](N)c1ccccc1`, the Potency entry was “inactive”. Take `CC(O)CCl` (stereo not drawn): the Potency entry is “inactive”. `CCCCCCCC(=O)Cl`: the Potency entry was “inactive”. With `CCCCCCCCBr`, the Potency result was “inactive”. Regarding `O=C(O)C(Cl)Br` (stereo not drawn), the Potency entry is “inactive”.

As for `COC1=CC(=O)O[C@@H](/C=C/c2ccccc2)C1`, the Potency result is “inactive”. Still for that read-out and setting: the entry for `ClCCN1CCCC1` is “inactive”; for `C=CC=O` it is “inactive”. Consider `O=C(O)c1c(Cl)ccc2cc(Cl)cnc12`, for which the Potency entry was “inactive”. Regarding `CS(=O)(=O)Cl`, the Potency result is “inactive”.

For the compound `CCOC(=O)CC(SP(=S)(OC)OC)C(=O)OCC` (stereo not drawn), the Potency result was “inactive”. On the same count and under the same terms, in the case of `[O-][Br+2]([O-])O` it was “inactive”. On to `Cc1cccc2sc3nncn3c12`, for which the Potency entry was “inactive”. Same read-out and setting: the entry for `CN1C(=O)COc2c(C(=O)NC3CN4CCC3CC4)cc(Cl)cc21` (stereo not drawn) is “inactive”. Take `CCN(CCO)CCO`: the Potency entry is “inactive”. With `CON(C)C(=O)Nc1ccc(Br)cc1`, the Potency entry was “inactive”. Regarding `N=C(N)[Se]`, the Potency entry was “inactive”. For `ClC1=C(Cl)C2(Cl)C(CBr)CC1(Cl)C2(Cl)Cl` (stereo not drawn), the Potency result is “inactive”.

Regarding `CN(C)CCN(C)C`, the Potency entry is “inactive”. As to `CC(C)(O)C(Cl)(Cl)Cl`, the Potency result was “inactive”. Regarding `C/C(=N\NC(=O)Nc1cc(F)cc(F)c1)c1ncccc1C(=O)O`, the Potency result was “inactive”.

For the compound `C1CN2CCC1CC2`, the Potency result is “inactive”. In the case of `CCOC1Oc2ccc(OS(C)(=O)=O)cc2C1(C)C` (stereo not drawn), the Potency entry is “inactive”. As to `O=CCCl`, the Potency entry is “inactive”. In the case of `CC#Cc1cc(C)nc(Nc2ccccc2)n1`, the Potency result was “inactive”. With `CCOC(=O)CCl`, the Potency entry is “inactive”. In the case of `CNC(=O)O/N=C(/CSC)C(C)(C)C`, the Potency result is “inactive”.
